Read-out in test [1]: Cyclin D1 (CCND1), CCND1 (gene 595)
The test is described as follows: LTEA_HepaRG_CCND1: Life Technologies and Expression Analysis (LTEA) Assay for Cyclin D1 (CCND1) using HepaRG (AID 2283451).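 As to AC50: differentiated human HepaRG liver cells in serum-free induction medium; TaqMan qRT-PCR transcript level normalised to ACTB GAPDH and POLR2A housekeeping genes.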 Conditions: mRNA level, 48 h; actives raise or lower the signal. An outline of the steps: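 Expression of CCND1 was quantified by qRT-PCR on Fluidigm arrays using ACTB, GAPDH and POLR2A as reference genes. HepaRG cultures, plated 48 h beforehand, were dosed for 48 h at up to 100 uM (half-log, 8 points) in 0.5% DMSO.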

Read-out in test [2]: catalase (CAT), CAT (gene 847)
Nature of the test: LTEA_HepaRG_CAT: Life Technologies and Expression Analysis (LTEA) Assay for catalase (CAT) using HepaRG (AID 2283452). Particulars: mRNA level, 48 h; actives raise or lower the signal. An outline of the steps:
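Expression of CAT was quantified by TaqMan qRT-PCR with ACTB/GAPDH/POLR2A normalization after 48 h chemical exposure of HepaRG. Eight-point half-log series, top 100 uM, in 0.5% DMSO; gain or loss fitted against vehicle.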

Read-out in test [3]: flavin-containing dimethylaniline monooxygenases 3 (FMO3), FMO3 (gene 2328)
Nature of the test: LTEA_HepaRG_FMO3: Life Technologies and Expression Analysis (LTEA) Assay for flavin-containing dimethylaniline monooxygenases 3 (FMO3) using HepaRG (AID 2283453).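 As to AC50: differentiated human HepaRG liver cells in serum-free induction medium.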 Particulars: mRNA level, 48 h; actives raise or lower the signal. An outline of the steps: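 FMO3 transcript quantified by TaqMan qRT-PCR against three housekeeping genes after 48 h chemical exposure of HepaRG cells. Eight-point half-log series, top 100 uM, 0.5% DMSO vehicle; phenobarbital 1mM induction control; up- or down-regulation fitted.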

Read-out in test [4]: Cytochrome P450 (CYP1A1), CYP1A1 (gene 1543)
Nature of the test: LTEA_HepaRG_CYP1A1: Life Technologies and Expression Analysis (LTEA) Assay for Cytochrome P450 (CYP1A1) using HepaRG (AID 2283454). Conditions: mRNA level, 48 h; actives raise or lower the signal. An outline of the steps: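 CYP1A1 transcript levels measured by Fluidigm qRT-PCR against three housekeeping genes, 48 h after chemical dosing of human HepaRG cells (highest concentration 100 uM, half-log steps, 0.5% DMSO vehicle). Gain or loss of signal fitted relative to DMSO.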

Read-out in test [5]: CFLAR gene, CFLAR (gene 8837)
Nature of the test: LTEA_HepaRG_CFLAR: Life Technologies and Expression Analysis (LTEA) Assay for CFLAR gene using HepaRG (AID 2283455). Particulars: mRNA level, 48 h; actives raise or lower the signal. The method, boiled down:
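Transcript level by qRT-PCR (normalized to ACTB, GAPDH and POLR2A) after 48 h chemical exposure of HepaRG cells, top concentration 100 uM with half-log steps, 0.5% DMSO vehicle, duplicates; fitted bidirectionally against DMSO baseline.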

Read-out in test [6]: Forkhead box O1 (FOXO1), FOXO1 (gene 2308)
Nature of the test: LTEA_HepaRG_FOXO1: Life Technologies and Expression Analysis (LTEA) Assay for Forkhead box O1 (FOXO1) using HepaRG (AID 2283456). Conditions: mRNA level, 48 h; actives raise or lower the signal. An outline of the steps: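 FOXO1 transcript quantified by qRT-PCR after 48 h chemical exposure (top 100 uM, half-log steps, 0.5% DMSO) of HepaRG cells, housekeeping-normalized (ACTB/GAPDH/POLR2A). Changes fitted in both directions relative to vehicle.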

Test [7] can be described thus: CEETOX_H295R_TESTO: CeeTox H295R High-throughput Steroidogenesis Assay for Testosterone (TESTO) (AID 2283457). Particulars: actives raise or lower the signal. The method, then:
CEETOX_H295R is a cell-based, multiplexed-readout assay that uses H295R, a human adrenal gland cell line, with measurements taken at 48 hours after chemical dosing in a 96-well plate.CEETOX_H295R_TESTO is one of 23 assay component(s) measured or calculated from the CEETOX_H295R assay. It is designed to make measurements of hormone induction, a form of inducible reporter, as detected with […] by HPLC-MS-MS technology.Data from the assay component CEETOX_H295R_TESTO was analyzed into 1 assay endpoint. This assay endpoint, CEETOX_H295R_TESTO, was analyzed with bidirectional fitting relative to DMSO as the negative control and baseline of activity. Using a type of inducible reporter, gain or loss-of-signal activity using HPLC-MS-MS was used to understand synthesis of Testosterone in H295R cell line at 48hr of chemical exposure. To generalize the intended target to other relatable targets, this assay endpoint is annotated to the steroid hormone intended target family, where the subfamily is androgens.
Cell culture and media preparation procedures were conducted in accordance with OECD Test No. 456 guidelines, with minor modifications. H295R cells (ATCC CRL-2128) were expanded for 5 passages and frozen in batches in liquid nitrogen. Prior to the steroidogenesis assay, H295R cells were thawed and passed at least 4 times. The maximum passage was 10. Cells were maintained in a 1:1 mixture of DMEM/F12 supplemented with 5ml/L ITS+ Premix (BD Bioscience) and 12.5 ml/L Nu-Serum (BD Bioscience). After seeding cells into 96-well plates at 50-60% confluency, cells were allowed to adhere overnight. […] Test chemicals were incubated for 48 hours, then the medium was removed and split into 2 vials containing approximately 75uL each, and stored at -80 C prior to hormone analysis. For steroid quantification, media samples were shipped to OpAns, LLC (Durham, NC) on dry ice, and samples were thawed to room temperature prior to liquid-liquid extraction. Steroid hormones were extracted from media samples using methyl tertbutyl ether (MTBE). An extra derivatization with dansyl chloride was included for estrogen (estrone and estradiol) detection only. Steroid hormones were separated by HPLC, eluted using a reverse phase C18 gradient with electrospray positive ionization, followed by quantification by tandem mass spectrometry (MS/MS). Data were acquired on a MassHunter Workstation Acquisition version B03.01 (Agilent Technologies, Inc.) and processed using MassHunter Quantitative Analysis for QQQ. Accuracy was determined for each hormone analyte from 3 standards to determine upper and lower limits of quantification (ULOQ and LLOQ, respectively) using a 7-point standard curve. Precision and accuracy of the extraction and quantification methods were calculated as the percent relative standard deviation (%RSD) of the spiked standards and percent spiked standard recovered, respectively. […] Test medium was removed following chemical exposure, and cell viability was evaluated in the same wells by MTT. MTT procedures were as follows: after removal of test medium, 500 uL of 0.5 mg/ml of 3-[4,5-dimethylthiazol-2-y]2,5-diphenyltetrazoliumbromide solution was added to the cells. Following a 4-hour incubation at 37 C and 5% CO2 to allow formazan-crystal formation, the MTT solution was removed and blue formazan salt crystals were solubilized using 500uL anhydrous isopropanol with shaking for 20 minutes. Absorbance was read at 570 and 650nm using a Packard Fusion microplate reader. Background correction of absorbance units was used to determine percent change relative to controls. […] When a test chemical reduced cell viability to 20% - 70%, the test chemical was diluted 10-fold and re-evaluated, but if cell viability was <20%, then the test chemical was diluted 100-fold and re-evaluated. Test chemical dilutions were made until cell viability was >/=70%. MTT assays were also conducted for duplicates of all concentrations of chemicals tested in concentration-response studies. […]

Read-out in test [8]: growth arrest and DNA damage 45 (GADD45A), GADD45A (gene 1647)
Nature of the test: LTEA_HepaRG_GADD45A: Life Technologies and Expression Analysis (LTEA) Assay for growth arrest and DNA damage 45 (GADD45A) using HepaRG (AID 2283458). Conditions: mRNA level, 48 h; actives raise or lower the signal. The method, boiled down: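 Transcript induction or loss, quantified by TaqMan qRT-PCR against three housekeeping genes, is the read-out. HepaRG cells received chemicals for 48 h across eight half-log concentrations from 100 uM in 0.5% DMSO; gain and loss fitted relative to DMSO.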

Read-out in test [9]: Forkhead box O3 (FOXO3), FOXO3 (gene 2309)
Nature of the test: LTEA_HepaRG_FOXO3: Life Technologies and Expression Analysis (LTEA) Assay for Forkhead box O3 (FOXO3) using HepaRG (AID 2283459). Conditions: mRNA level, 48 h; actives raise or lower the signal. The method, boiled down: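 FOXO3 transcript measured by qRT-PCR (normalized to ACTB, GAPDH, POLR2A) after 48 h exposure of HepaRG cells in serum-free induction medium. Duplicates, eight half-log concentrations up to 100 uM, 0.5% DMSO; gain or loss fitted against DMSO.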

Read-out in test [10]: ABC Transporter (ABCB1), ABCB1 (gene 5243)
The test is described as follows: LTEA_HepaRG_ABCB1: Life Technologies and Expression Analysis (LTEA) Assay for ABC Transporter (ABCB1) using HepaRG (AID 2283460). Particulars: mRNA level, 48 h; actives raise or lower the signal. An outline of the steps:
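ABCB1 transcript level measured by TaqMan qRT-PCR against three housekeeping genes after 48 h chemical exposure of differentiated HepaRG cells. Top concentration 100 uM, half-log steps, eight points, 0.5% DMSO vehicle; bidirectional fit relative to DMSO.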

The source made the active and inactive calls. The calls were made as follows: active = hit-call score of the fitted dose curve at least 0.9, where 1 is the maximum; inactive = score below 0.9.

Turning to `N#CC(CCc1ccc(Cl)cc1)(Cn1cncn1)c1ccccc1` (stereo unspecified), the AC50 (commonly the concentration at which the activity in the assay is half-maximal) is 71.5 µM (active) in [1]; 54.5 µM (active) in test [2]; 72.9 µM (active) in [3]; 9.8 µM (active) in test [4]; 77.8 µM (active) in [6]; 74.7 µM (active) in test [8]. Further, the outcome in test [5], in test [7], in test [9] and in [10] was inactive.

Consider `CCCCNC(=O)n1c(NC(=O)OC)nc2ccccc21`, for which the compound was classed as inactive in test [1], in [2], in [3], in [5], in test [6] and in test [7]. The call in test [8], in test [9] and in test [10] was inactive. Besides, the AC50 in test [4] is 26.1 µM (active).

Regarding `CC1=C(C(=O)Nc2ccccc2)SCCO1`, the AC50 is 50 µM (active) in test [1]; 12.8 µM (active) in test [2]; 50 µM (active) in [3]; 89.9 µM (active) in [4]; 50 µM (active) in test [5]; 50 µM (active) in test [9]. Besides, the compound was classed as inactive in test [6], in test [7], in test [8] and in [10].

For the compound `Oc1ccccc1-c1ccccc1`, the compound was classed as inactive in test [1], in test [2], in [3], in test [4], in [5] and in test [6]. For the same compound, the compound was called inactive in [8], in [9] and in test [10].

Turning to `CCON=C(CC)C1=C(O)CC(c2c(C)cc(C)cc2C)CC1=O` (stereo unspecified), the compound was classed as inactive in test [1], in [2], in test [3], in [4], in [5] and in test [6]. Also, the call in test [7], in test [8] and in test [9] was inactive. In addition, the AC50 in test [10] was 50 µM (active).

Take `Cc1c(F)c(F)c(COC(=O)C2C(/C=C(\Cl)C(F)(F)F)C2(C)C)c(F)c1F` (stereo unspecified): the call in test [1], in test [2], in [3], in test [5], in test [6] and in test [8] was inactive. The compound was classed as inactive in [9] and in [10]. For the same compound, the AC50 in test [4] was 50 µM (active).

Take `O=C(Nc1ccccc1)Nc1ccnc(Cl)c1`: the AC50 in test [1] was 40.9 µM (active); in test [2], 65.3 µM (active); in test [3], 69 µM (active); in test [4], 23.7 µM (active); in [8], 70.7 µM (active); in [9] it was 25.3 µM (active). Besides, the AC50 in test [10] is 84.3 µM (active). Further, the compound was classed as inactive in [5] and in test [6].

For the compound `COP(=S)(OC)Oc1nc(Cl)c(Cl)cc1Cl`, the compound was called inactive in test [1], in test [2], in test [3], in [5], in [6] and in [8]. Further, the call in [9] and in test [10] was inactive. Besides, in [4], the AC50 is 80.5 µM (active).
